Measured values: PubChem BioAssay (NCI)
About 79,000 compounds went through this panel and 15% of them were active in at least one assay; those are over-represented in the sample as a whole. Values without a mark were called inactive. Calls of active or inactive are those of the source. Rule as the data show it: active = growth inhibition above about 70%; inactive = the rest.

Assay: NCI Yeast Anticancer Drug Screen. Data for the sgs1 mgt1 strain (AID 161);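 also: 0% = growth of cultures given vehicle only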
Conditions: S. cerevisiae sgs1 mgt1 strain, at 50.0 µM, stronger effect = higher value
In short: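 Test agents were incubated with a DNA-repair-mutant yeast strain. Growth was then read and compared against vehicle-treated controls.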
In the case of `CCOC(=O)c1c(Cl)nnc(-c2ccccc2)c1-c1ccccc1`, the growth inhibition is reported as 96.3% (active). Work on `Cc1cc(O)c(C=NC(=S)C(N)=S)c(=O)o1` yielded a growth inhibition of 8.7%. For `C/C(=N\NC(=S)NC(C)(C)C)c1ccccn1`, the growth inhibition was 90.5% (active). With `S=C(Nc1ccc(Br)c(Cl)c1)SCc1ccc2c(c1)OCO2` the growth inhibition was 88.7% (active). In the case of `CC(=O)Nc1ccc(S(=O)(=O)N/N=C/c2cc(I)cc([N+](=O)[O-])c2O)cc1`, the growth inhibition is reported as 89.7% (active). For `CCCC(O)CNCc1ccc(N(C)C)cc1` (stereo not given), the growth inhibition was 75.6% (active). `CC(=O)Nc1nnc(-c2coc3ccccc3c2=O)s1` gave a growth inhibition of 20.4%. For `COc1ccc(CSC(=S)Nc2ccc(Cl)c(C(F)(F)F)c2)cc1`, the growth inhibition was 89% (active). `CC(=O)Sc1ccc(Br)cc1` showed a growth inhibition of 34.9%. For `O=C(CNc1cccc(Cl)c1)Nn1c(-c2ccccc2)nc2ccccc2c1=O`, the growth inhibition was 95.2% (active). With `Cc1ccc(S(=O)(=O)c2cc(O)c(O)c3ccc(Br)cc23)cc1` the growth inhibition was 92.9% (active). In the case of `Fc1cccc2c1cc1ccc3cccc4ccc2c1c34`, the growth inhibition is reported as 83.5% (active). In the case of `COC1=C(/C(=N/Nc2ccc([N+](=O)[O-])cc2[N+](=O)[O-])c2ccccc2)COC1=O`, the growth inhibition is reported as -8.25%. In the case of `CCOC(=O)c1cnccc1CC1(C#N)c2ccccc2C=CN1C(=O)c1ccccc1` (stereo not given), the growth inhibition is reported as 93.2% (active). `CCCCNc1ccc(-c2c(N)nc(N)nc2CC)cc1[N+](=O)[O-]` showed a growth inhibition of 57%. In the case of `O=C(NC1CCN(Cc2ccccc2)CC1)c1cccc(I)c1`, the growth inhibition is reported as 81% (active). Molecule `O/N=C1/CC2CCCc3ccc4cccc1c4c32` (stereo not given) has a growth inhibition of 22.9%. For `CC(C)c1cc(O)c2c(c1O)C1CC3C(C)(C)CCC[C@]23C(=O)O1` (stereo not given in full), the growth inhibition was 92% (active).

Assay: NCI Yeast Anticancer Drug Screen. Data for the cln2 rad14 strain (AID 165);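 also: 0% = growth equal to vehicle treated cultures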
Conditions: S. cerevisiae cln2 rad14 strain, at 5.0 µM (retest, dose inferred, filed as 0.5), stronger effect = higher value
In short: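 Each compound was tested on cln2 rad14 yeast. Inhibition of growth was calculated against vehicle-exposed controls.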
`Oc1ccccc1N=CC1CCCCC1` gave a growth inhibition of -53%. For `CC(O[Si](c1ccccc1)(c1ccccc1)C(C)(C)C)[C@H](NC(=O)OC(C)(C)C)C(=O)O[Si](c1ccccc1)(c1ccccc1)C(C)(C)C` (stereo not given in full), the growth inhibition was 93% (active). For `Cn1c(=O)c2c3oc(=O)cc(O)c3c(=O)n3c4ccccc4n(c1=O)c23`, the growth inhibition was 34%. Molecule `CCCCCCCCCCCCCCC(O)C(=O)O` (stereo not given) has a growth inhibition of -1%. `O=[N+]([O-])c1cc(I)cc(/C=N/NS(=O)(=O)c2ccc(F)cc2)c1O` showed a growth inhibition of 0%. Work on `CCC/C=C1/OC(=O)C2=C[C@H]3CC[C@]21[C@]1(OC(=O)C2=C1CCC=C2)[C@H]3CCC` yielded a growth inhibition of -6%. In the case of `C=C(CC)C[C@@H]1C[C@]2(C(=O)OC)c3[nH]c4ccccc4c3CCN2C1=O`, the growth inhibition is reported as 15%. `Cc1ccc(N2C(=O)C(Cl)=C(Cl)C2=O)cc1` showed a growth inhibition of 8%. `COc1cc2c(cc1O)CCCCC2` gave a growth inhibition of -2%. Work on `CC(C)Cc1cc(O)cc2ccccc12` yielded a growth inhibition of 2%. `CCN(CC)Cc1cc(Nc2c3ccccc3nc3c4ccccc4n(C)c23)ccc1O` gave a growth inhibition of 0%. `CC(=O)Nc1ccc(-c2csc(Nc3ccnc4cc(Cl)ccc34)n2)cc1` gave a growth inhibition of 0%. `NNc1ccccc1F` showed a growth inhibition of -41%. Molecule `O=C(O)C1(Cc2ccc3c(c2)CCC3)Cc2ccccc2C1=O` (stereo not given) has a growth inhibition of 3%. With `c1cc2cc(Cc3ccc4[nH]ccc4c3)ccc2[nH]1` the growth inhibition was 16%. For `COc1cc(C(c2cc3c(cc2O)OCO3)N2CCOCC2)ccc1O` (stereo not given), the growth inhibition was 1%. Work on `Cc1c(N)nc(C2CC(=O)N2CC(N)C(N)=O)nc1C(=O)NC(C(=O)NC(C)C(O)C(C)C(=O)NC(C(=O)NCCc1nc(-c2nc(C(=O)NCCNCC(C)O)cs2)cs1)C(C)O)C(OC1OC(CO)C(O)C(O)C1OC1OC(CO)C(O)C(OC(N)=O)C1O)c1cnc[nH]1` (stereo not given) yielded a growth inhibition of 61%. `Cc1[nH]nc(C(=O)N(C)C)c1N=NN(C)C` gave a growth inhibition of -50%. With `CSc1c(S(C)=O)c2ccccc2n1C` (stereo not given) the growth inhibition was 25%. With `CN(C)c1ccc(C=Nc2cnc3ccccc3c2)cc1` the growth inhibition was -32%. In the case of `CCCCCCCCCCCCCCCc1nc(SCC(=O)O)n[nH]1`, the growth inhibition is reported as 3%. In the case of `Cc1ccc(S(=O)(=O)Oc2c([N+](=O)[O-])cc(C)cc2[N+](=O)[O-])cc1`, the growth inhibition is reported as -1%. `CCOC(=O)c1c(Cl)nnc(-c2ccccc2)c1-c1ccccc1` showed a growth inhibition of 1%. With `Cc1cc(O)c(C=NC(=S)C(N)=S)c(=O)o1` the growth inhibition was 14%. `C/C(=N\NC(=S)NC(C)(C)C)c1ccccn1` gave a growth inhibition of 31%. With `S=C(Nc1ccc(Br)c(Cl)c1)SCc1ccc2c(c1)OCO2` the growth inhibition was 50%. In the case of `CC(=O)Nc1ccc(S(=O)(=O)N/N=C/c2cc(I)cc([N+](=O)[O-])c2O)cc1`, the growth inhibition is reported as 1%.
